Screening data: PubChem, several laboratories
KKLEB cytotox: reduces viability of KKLEB cystic fibrosis airway cells | activity change (cytotoxicity), % at 5 µM | hit rate 0.36% among 360,000 | KKLEB CF airway cells viability, ATPlite luminescence, overnight; active compounds read low; cells stimulated with P. aeruginosa culture filtrate | AID 602141;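 active means corrected activity change at or below -50% at 5 µM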
Peg3 promoter: reduces Peg3 promoter-driven luciferase expression in HeLa | HeLa PEG-Prom luciferase reporter, luminescence, overnight | inhibition, % at 20 µM | hit rate 1.7% among 360,000 | AID 588405;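 active means inhibition of at least 50% at 20 µM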
HIF-2a inh: blocks HIF-2a reporter activity; inhibition, % at 18.8 µM; 786-0 RCC cells HIF-2a reporter, luciferase luminescence, overnight; hit rate 0.72% among 360,000; AID 624352;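 active means inhibition of the luminescence signal of 40% or more relative to plate controls, in a single-dose primary screen at 18.75 µM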
CF NFkB block: inhibitors of cystic fibrosis induced NF-kB. AID 588850. KKLEB NF-kB-GFP reporter, PAF-induced, GFP fluorescence overnight. hit rate 0.86% among 360,000. inhibition, % at 5 µM;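 active means at least 50% inhibition at 5 µM, scaled per plate between neutral and stimulator controls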;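 further: PAF is a Pseudomonas aeruginosa culture filtrate used as stimulus; plate controls were PAF-stimulated DMSO wells for no effect and unstimulated DMSO wells for full effect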
Shn3 inh set2: inhibitors of Schnurri-3 3'UTR reporter in osteoblasts. Clone20 osteoblast Shn3 3'UTR firefly luciferase, 24 h. inhibition, % at 12.5 µM. hit rate 0.52% among 360,000. AID 588674;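 active means mean inhibition of at least 75% with every replicate also reaching 75%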;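 further: 0% = median of neutral control wells and 100% = pilot-screen positive control compound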
TRPM1 prom inh: MITF TRPM1 promoter inhibition in SK-MEL-5 cells; hit rate 0.83% among 330,000; inhibition, % at 12.5 µM; SK-MEL-5 TRPM1 promoter luciferase, 24 h;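 active means mean inhibition across replicates of 60% or more, whatever share of single replicates reaches that level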
* marks the source's active call; other numbers are inactive results; u = inconclusive; x = no result shown. Sampled rows, rich in hits. Any-hit rate of the full collection: about 2.8%.

SMILES | KKLEB cytotox | Peg3 promoter | HIF-2a inh | CF NFkB block | Shn3 inh set2 | TRPM1 prom inh
O=C1Nc2cc(C(=O)NCCCN3CCOCC3)ccc2S/C1=C/c1cccc(Cl)c1 | -11 | 107* | -2 | -5 | 10 | -9
CCCCNc1c(-c2ccc(OC)c(SC3CCCCC3)c2)nc2cnccn12 | -14 | 68* | -19 | 21 | 14 | -1
CC(C)N(C(=S)Nc1cc(S(=O)(=O)N2CCOCC2)ccc1Cl)c1ccccc1 | -2 | 9 | 18 | 4 | 0 | -4
O=C1C=C(Nc2cccc3cccnc23)c2ccccc2C1=O | 2 | -17 | 13 | -6 | -30 | 80*
COCC1CCCCN1C(=O)c1cc(COc2ccc3ncccc3c2)on1 (configuration not stated) | 3 | -1 | 0 | 3 | 89* | 28
CC1CCN(S(=O)(=O)c2cc3c4c(c2)CCN4C(=O)CC3)CC1 | 0 | -1 | -4 | 3 | -13 | -6
Cc1c(C)c(C)c(C(=O)C2CCN(c3ccc([N+](=O)[O-])cn3)CC2)c(C)c1C | -19 | 15 | 23 | 30 | 12 | 11
CCN(CC)c1ccc(CNc2nc3ccccc3n2C)cc1 | -3 | -69 | -79 | -30 | -6 | -11
Cc1cc(NC(=O)c2ccc(S(=O)(=O)N3CCCC3)cc2)nc2c1c(=O)oc1ccccc12 | -54* | 47 | -24 | 47 | 21 | 23
Cc1ccc(N(C(=O)c2csnn2)C(C(=O)NC2CCCCC2)c2ccncc2)cc1 (configuration not stated) | 6 | 8 | -6 | -7 | 1 | 4
COc1ccc(-c2cc(CNc3nc(NC(C)C)nc4cc(-c5ccccc5)sc34)on2)cc1 | -20 | 78* | -23 | -28 | 71 | x
C[C@H](CO)N1C[C@H](C)[C@@H](CN(C)C(=O)Nc2ccc3c(c2)OCO3)Oc2ccc(NC(=O)CCC(F)(F)F)cc2C1=O | -9 | 5 | 4 | 23 | -8 | 1
COc1ccc(-c2cc3c(=O)n(CC(=O)NCCCN4CCC(Cc5ccccc5)CC4)ncn3n2)cc1 | -62* | 96* | -6 | 24 | 70 | 71*
CCCCC[C@@H](/C=C/C1C(=O)C=C[C@H]1C/C=C\CCCC(=O)OC)OC(C)=O (some centres not stated) | -11 | 81* | 10 | 30 | 37 | 68*
CCCCNC(=O)C1c2ccccc2OCC(=O)N1CCCN1CCOCC1 (configuration not stated) | x | x | 3 | x | x | x
O=C(NC(Nc1ncc(S(=O)(=O)c2ccc([N+](=O)[O-])cc2)s1)(C(F)(F)F)C(F)(F)F)c1ccc(Cl)cc1 | -55* | 42 | -3 | 50 | 23 | 18
C=CC[n+]1c(-c2ccc(Cl)cc2Cl)csc1Nc1c(C)n(C)n(-c2ccccc2)c1=O | 11 | 8 | 15 | -12 | 76 | 20
O=C(CN1c2ccccc2Sc2ccccc21)NNC(=O)Nc1cccc(Cl)c1 | -8 | 51* | 37 | 28 | 27 | 2
CC(C)=CC(O)C/C(C)=C/COc1ccc2ccc(=O)oc2c1 (configuration not stated) | 7 | 94* | -2 | 14 | 17 | 56
C[C@@H]1CC[C@]2(C(=O)O[C@@H]3O[C@H](CO)[C@@H](O)[C@H](O)[C@H]3O)CC[C@]3(C)C(=CCC4[C@@]5(C)CC[C@H](O[C@@H]6OC[C@H](O)[C@H](O[C@@H]7O[C@H](CO)[C@@H](O)[C@H](O)[C@H]7O)[C@H]6O)C(C)(C)C5CC[C@]43C)C2[C@]1(C)O (some centres not stated) | -3 | -31 | 2 | 10 | -72 | 7
CN(NC(=O)c1ccccc1Cl)c1ncc(C(F)(F)F)cc1Cl | -8 | 8 | 20 | 23 | 4 | 10
CCN(CC)c1ccc(C(=C2C=CC(=[N+](CC)CC)C=C2)c2ccc(N(CC)CC)cc2)cc1 | -101* | 106* | 97* | 92* | 89* | x
Cc1ccc(C(=O)NCC(c2ccco2)N2CCc3ccccc32)cc1 (configuration not stated) | -4 | -3 | 6 | -16 | 20 | 8
Cc1nc2c(c(C)nn2-c2ccccc2)c(C)c1CCC(=O)Nc1ccc(CN2CCCC2)cc1 | -5 | 55* | 23 | 32 | 12 | -6
Cc1ccc(C(=O)CN2/C(=C(\O)c3ccccc3)C(=O)c3ccccc3S2(=O)=O)c(C)c1 | 7 | 13 | 19 | 0 | 30 | -5
SMILES | KKLEB cytotox | Peg3 promoter | HIF-2a inh | CF NFkB block | Shn3 inh set2 | TRPM1 prom inh
CC(=O)/C(=C/N(C)C)C(=O)Nc1ccc(Cl)cc1Cl | 8 | -13 | -71 | -25 | 12 | 1
O=c1c2ccc(Cl)cc2nc(-c2cccc(C(F)(F)F)c2)n1O | -5 | 52* | 26 | 7 | 20 | 47
CC(C)c1cc(Cn2c3ccccc3c(=O)n2C(C)Cn2cc(-c3ccc(C(C)(C)C)cc3)nn2)on1 (configuration not stated) | x | x | 17 | x | x | x
CC(C)CNC(=O)/C=C/C=C/CCCC/C=C/c1ccc2c(c1)OCO2 | -2 | -2 | 6 | -13 | 30 | -6
CCCCOc1ccc(-c2cc(C(=O)NNC(=S)NCC)c3ccccc3n2)cc1 | -89* | -37 | -44 | 67* | -6 | 0
O=C(N1CCC(n2nc(-c3ccccc3)oc2=O)CC1)C1(c2ccccc2)CC1 | -4 | 8 | 2 | -8 | -8 | -5
Nc1c(N(CCC2=CCCCC2)C(=O)COc2ccc(F)cc2Cl)c(=O)[nH]c(=O)n1Cc1ccccc1 | -36 | 106* | -3 | 38 | 78 | 97*
CCOc1cccc2cc(C(=O)N3CC(C)OC(C)C3)c(=O)oc12 (configuration not stated) | -12 | 53* | 21 | 3 | 12 | 8
NC(=O)c1oc2ccccc2c1NC(=O)c1ccc(F)cc1 | 3 | 12 | 8 | -47 | 5 | x
CC1CCCCC1NC(=O)C(C)N1C(=O)c2ccccc2C1=O (configuration not stated) | -5 | -9 | -13 | -7 | 0 | 8
COc1cc(C(=O)Nc2nc(-c3cc(C)ccc3C)c(C)s2)ccc1OCC(=O)Nc1ccc(F)cc1 | -25 | 27 | 20 | 31 | 25 | 29
Cc1ccc(COc2cccc(/C=N/NC(=O)c3nnn(-c4nonc4N)c3C)c2)cc1 | -50 | 77* | -132 | 59* | -17 | 4
CCc1ccc(NC2=CC(=O)C(=O)c3ccccc32)cc1 | -91* | 6 | -112 | 96* | 33 | 104*
CC(C)Cn1c(N)c(C(=O)COC(=O)c2ccc3c(c2)OCCO3)c(=O)n(C)c1=O | 0 | 0 | 20 | -16 | 67 | 7
CN(C)c1ccc(C=c2c3ccccc3n3c2cc(-c2ccc(Cl)cc2)[n+]3C)cc1 | -2 | 61* | -56 | -112 | u | 97*
C/C(=N\NC(N)=O)C1CC(Cc2ccccc2)C(=O)O1 (configuration not stated) | 12 | 22 | 24 | 4 | -2 | 6
COc1ccc(-c2c[n+]3c4n2CCCCC4=C(c2ccccc2)C3)cc1 | 17 | 41 | -13 | -7 | 29 | 78*
